Assay results taken from PubChem BioAssay (NCATS).
“And” between values parts separate entries of the source, which are not always exact repeats. Equal values may be shown once. Results filed as inconclusive are left out. A call without a number means that no potency is given here. Values without a mark were called inactive. The source made the active and inactive calls. The call rests on the fitted dose curve; in most records, active means well fitted curve in the direction sought with a large enough effect; inconclusive means small, poorly fitted or top-dose-only effect, or another doubt; inactive means no such curve, though single readings can be large; an effect the other way counts as inactive or inconclusive. Non-standard residues stand in square brackets, D forms with d. Residues, ends and D or L forms follow the SMILES beside them. *: point of attachment. Nva = CCC[C@H](N)C(=O)O; Cbz = O=C(OCc1ccccc1)*

Key:
[1] = biological target: Cellular tumor antigen p53 (Homo sapiens) (UniProt P04637); experiment: Primary qHTS for small molecule compounds that upregulate eGFP-tagged delta133p53alpha (in N-terminal) cells. (AID 2060322); settings: NCI-H358 eGFP-delta133p53alpha fluorescence, 24 h; activation: hits give high values; further: nearly all actives have a fitted effect of over 75% in size; on activation: series mostly up to about 56 µM
Procedure, shortened: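 NCI-H358 cells pre-induced 24 h with 10 ng/ml doxycycline to express N-terminal eGFP-delta133p53alpha, then dosed 24 h at 37C without doxycycline; fixed, Hoechst-stained, GFP intensity by laser scanning cytometry, normalized to DMSO (0%) and 57.5 uM 5-azacytidine (100%).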

[2] = BET inhibitor-based combinations targeting novel dependencies in MECOM-rearranged (r) AML: SET-2 cell line (AID 2202231); settings: SET-2 AML cells viability, CellTiter-Glo luminescence, 48 h; viability: hits give low values, concentration not given here; further: nearly all actives have a fitted effect of over 35% in size
Procedure, shortened: (§1)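 Cells were plated at 500 per well and exposed to an 11-point dose series of each drug for 48 hr. Viability was measured by CellTiter-Glo luminescence, normalized to DMSO and empty-well controls, and summarized as AUC and per-cell-line Z-AUC.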

[3] = BET inhibitor-based combinations targeting novel dependencies in MECOM-rearranged (r) AML: OCI-AML3 cell line (AID 2202232); settings: Potency: OCI-AML3 viability; further: nearly all actives have a fitted effect of over 35% in size
Procedure, shortened: as §1

[4] = BET inhibitor-based combinations targeting novel dependencies in MECOM-rearranged (r) AML: MV-4-11 cell line (AID 2202233); further: nearly all actives have a fitted effect of over 45% in size
Procedure, shortened: (§2)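 Activity is given as area under the curve and as Z-AUC, mean-centred within each cell line. It comes from 11-point dose curves normalized to DMSO and empty wells. CellTiter-Glo luminescence was read after 48 hr drug exposure of 500 cells/well.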

[5] = BET inhibitor-based combinations targeting novel dependencies in MECOM-rearranged (r) AML: HNT-34 cell line (AID 2202234); further: nearly all actives have a fitted effect of over 35% in size
Procedure, shortened: as §2

[6] = BET inhibitor-based combinations targeting novel dependencies in MECOM-rearranged (r) AML: UCSD-AML1 cell line (AID 2202235); further: nearly all actives have a fitted effect of over 40% in size
Procedure, shortened: as §2

[7] = BET inhibitor-based combinations targeting novel dependencies in MECOM-rearranged (r) AML: AML-191 cell line (AID 2202236; further: nearly all actives have a fitted effect of over 35% in size)
Procedure, shortened: as §1

[8] = BET inhibitor-based combinations targeting novel dependencies in MECOM-rearranged (r) AML: AML-194 cell line (AID 2202237; further: nearly all actives have a fitted effect of over 40% in size)
Procedure, shortened: as §1
Potency means the concentration at half of the fitted maximal effect.

Chain of Cellular tumor antigen p53 (Homo sapiens) (P04637 whole entry, looked up): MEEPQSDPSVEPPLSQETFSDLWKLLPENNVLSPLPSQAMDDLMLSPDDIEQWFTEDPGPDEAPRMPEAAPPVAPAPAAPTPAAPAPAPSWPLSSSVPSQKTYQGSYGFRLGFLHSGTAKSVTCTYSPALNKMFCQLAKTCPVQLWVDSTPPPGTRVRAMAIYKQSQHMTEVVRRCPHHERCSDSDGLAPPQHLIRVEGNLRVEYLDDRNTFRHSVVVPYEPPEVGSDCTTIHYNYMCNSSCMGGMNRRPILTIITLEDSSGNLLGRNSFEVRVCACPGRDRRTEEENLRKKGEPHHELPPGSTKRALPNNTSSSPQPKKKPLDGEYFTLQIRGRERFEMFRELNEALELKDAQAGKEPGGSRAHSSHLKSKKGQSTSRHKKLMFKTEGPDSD

Row | SMILES | activation [1] | viability [2] | Potency [3] | Potency [4] | Potency [5] | Potency [6] | Potency [7] | Potency [8] | Potency [1] | Potency [2]
1 | C[C@]12CC[C@@H]3c4ccc(O)cc4CC[C@H]3[C@H]1[C@@H](O)[C@@H](O)[C@H]2O | 9.46% | 104% | inactive | inactive | inactive | inactive | inactive | inactive |  | 
2 | CCC[C@@H](C=O)NC(=O)[C@H](CC(C)C)NC(=O)[C@H](CC(C)C)NC(=O)OCc1ccccc1 (Cbz-Leu-Leu-[Nva]-aldehyde) |  |  | 2.35 µM (active) | 2.95 µM (active) | 2.63 µM (active) | 3.32 µM (active) | 2.95 µM (active) | 2.63 µM (active) | 5.44 µM (active) | 2.09 µM (active)
3 | O=S(=O)(O)CCSSCCS(=O)(=O)O | -2.01% | 104% | inactive | inactive | inactive | inactive | inactive | inactive |  | 
4 | NC[C@H]1O[C@H](O[C@@H]2[C@@H](O)[C@@H](O[C@H]3O[C@H](CO)[C@@H](O)[C@H](N)[C@@H]3O)[C@H](N)C[C@@H]2N)[C@H](O)[C@@H](O)[C@H]1O | 5.09% | 111% | inactive | inactive | inactive | inactive | inactive | inactive |  | 
5 | Oc1ccc(-c2ccc(-c3cc(Nc4cccc(CNC5CC5)c4)n[nH]3)cc2)c(O)c1 |  |  | 1.86 µM (active) | 1.18 µM (active) | 3.72 µM (active) | 2.35 µM (active) | 2.95 µM (active) | 3.72 µM (active) | 43.2 µM (active) | 7.42 µM (active)
6 | CCCCC(CC)COC(=O)C(C#N)=C(c1ccccc1)c1ccccc1 (configuration not stated) | -10.7% and -6.01% | 108% | inactive | inactive | inactive | inactive | inactive | inactive |  | 
7 | Oc1ccc(C2=Cc3ccc(O)cc3OC2)cc1 | 5.86% |  | 0.525 µM (active) | 0.662 µM (active) | 1.18 µM (active) | 1.32 µM (active) | 2.95 µM (active) | 10.5 µM (active) |  | 2.09 µM (active)
8 | OC[C@H]1O[C@@H](O[C@@H]2[C@@H](CO)O[C@](O)(CO)[C@H]2O)[C@H](O)[C@@H](O)[C@H]1O | 10% | 108% | inactive | inactive | inactive | inactive | inactive | inactive |  | 
9 | O=c1[nH]c(=O)n(C2CCCO2)cc1F (configuration not stated) | -1.88% | 111% | inactive | 20.9 µM (active) | inactive | inactive | inactive | inactive |  | 
10 | CCOC(=O)[C@H](CCc1ccccc1)N[C@@H](C)C(=O)N1CCC[C@H]1C(=O)O | 0% | 92.2% | inactive | inactive | inactive | inactive | inactive | inactive |  | 
11 | CN1CC(=O)NC1=NC(=O)Nc1cccc(Cl)c1 | -20.6% | 111% | inactive | inactive | inactive | inactive | inactive | inactive |  | 
12 | N[C@@H](CC(=O)N1CCn2c(nnc2C(F)(F)F)C1)Cc1cc(F)c(F)cc1F | -12.2% | 112% | inactive | inactive | inactive | inactive | inactive | inactive |  | 
13 | CC(=O)O[C@H]1C[C@@H]2CC[C@@H]3[C@H](CC[C@@]4(C)[C@H]3C[C@H]([N+]3(C)CCCCC3)[C@@H]4OC(C)=O)[C@@]2(C)C[C@@H]1N1CCCCC1 | 9.6% | 116% | inactive | inactive | inactive | inactive | inactive | inactive |  | 
14 | CC(C(=O)O)c1ccc(-c2ccccc2)c(F)c1 (configuration not stated) | 3.78% | 111% | inactive | inactive | inactive | inactive | inactive | inactive |  | 
15 | CC(C)C[C@@H](C=O)NC(=O)[C@H](CC(C)C)NC(=O)[C@H](CC(C)C)NC(=O)OCc1ccccc1 (Cbz-Leu-Leu-Leu-aldehyde) |  |  | 1.86 µM (active) | 2.35 µM (active) | 2.35 µM (active) | 2.95 µM (active) | 2.35 µM (active) | 2.63 µM (active) | 2.73 µM (active) | 1.48 µM (active)
16 | COc1ccc2cccc(CCNC(C)=O)c2c1 | 3.03% | 116% | inactive | inactive | inactive | inactive | inactive | inactive |  | 
17 | COc1ccc(CCN(C)CCCOc2ccc(S(=O)(=O)c3[nH]c4ccccc4c3C(C)C)cc2)cc1OC | -2.61% |  | 16.6 µM (active) | 11.8 µM (active) | 18.6 µM (active) | 14.8 µM (active) | 18.6 µM (active) | 14.8 µM (active) |  | 26.3 µM (active)
18 | O=C1c2ccccc2-[n+]2ccc3c([nH]c4ccccc43)c21 |  |  | 1.86 µM (active) | 1.48 µM (active) | 1.86 µM (active) | 1.86 µM (active) | 1.66 µM (active) | 2.35 µM (active) | 15.3 µM (active) | 2.63 µM (active)
19 | Nc1nc(-c2nn(Cc3ccccc3F)c3ncccc23)nc(N)c1N1CCOCC1 | 6.49% | 123% | 0.0018 µM (active) | inactive | inactive | inactive | inactive | inactive |  | 
